Data published in article PMC4552634, “A New Set of Chemical Starting Points with Plasmodium falciparum Transmission-Blocking Potential for Antimalarial Drug Discovery” (PLoS ONE, 2015).
Read-outs that look alike come from different tables or passages of the source. The whole screen tested about 13,000 compounds, of which about 3,200 (25%) showed an effect of 50% or more. The list shows a part of the results.

Tested on: P. falciparum stage V gametocytes
Parameters: BacTiter-Glo ATP luminescence viability of purified stage V gametocytes in 384-well plates, per cent inhibition versus DMSO
Details: 48 h, 5 µM, inhibitor

SMILES	% Inhibition [%]	% Inhibition (% Inhibition) [%]
Cc1ccc(-c2noc(=O)n2CC(=O)Nc2ccccc2-c2ccccc2)cc1 [TCMDC-123570]	15.39	
Cc1cc(N(C)CCN(C)C)nc(Nc2ccc(Br)cc2)n1 [TCMDC-137013]	18.91	
CC(=O)Nc1nc(C(=O)Nc2cccc(-c3cccc(-c4nc5ccccc5[nH]4)c3)c2)cs1 [TCMDC-137121]	-11.21	
NC1=NC(c2ccccc2)(c2cccc(O)c2)C(=O)N1CCCc1ccccc1 (centres unmarked) [TCMDC-132352]		-21.91
CCCCOc1cc2c(cc1OCC)C(C=Cc1ccc(Cl)cc1Cl)=NCC2.Cl [TCMDC-137450]	76.64	
O=C(Cc1ccccc1)NC1CCN(c2ccnc3cc(Cl)ccc23)C1 (centres unmarked) [TCMDC-133663]	-4.28	
CCCCCCNC(=O)C1Cc2c([nH]c3ccc(Br)cc23)C2(CCN(Cc3ccccc3)CC2)N1 (centres unmarked) [TCMDC-141181]	96.4	
CN(C)CCOc1ccc(-c2cc(-c3ccncc3)c(-c3ccc(Cl)c(O)c3)o2)cc1 [TCMDC-141227]	36.77	
Nc1cc(C=Cc2ccc(O)cc2)nc2ccccc12 [TCMDC-138973]	-27.13	
O=C(Nc1ccc(NC2=NCCN2)cc1)c1ccc(C(=O)Nc2ccc(NC3=NCCN3)cc2)cc1 [TCMDC-137799]	30.06	
c1cncc(CCNCc2cccc(-c3csc(-c4nc5ccccc5[nH]4)c3)c2)c1 [TCMDC-132878]	-19.07	
CC(C)(C)c1ccc(CN2CCC(CNC(=O)c3cc(-c4ccccc4C(F)(F)F)cs3)C2)cc1 (centres unmarked) [TCMDC-134441]	105.6	
N#Cc1ccc(N(CCOc2ccc(Cl)c(Cl)c2)Cc2ccccc2C(F)(F)F)cc1C(F)(F)F [TCMDC-132795]	-20.83	
Nc1ncnc2c1ncn2C(CO)Cc1ccc(O)cc1 (centres unmarked) [TCMDC-137893]	-20.6	
CCC(=O)Nc1nnc(Cc2ccc(OC)c(OC)c2)s1 [TCMDC-125741]	-62.68	
Cc1[nH]c(C)c(-c2ccc(Oc3cccc(OC(F)(F)F)c3)cc2)c(=O)c1Cl [TCMDC-137389]	30.57	
O=C(/C=C/c1ccc(Cl)c(Cl)c1)NC1CCC(CN2CCC(c3c[nH]c4ccccc34)C(O)C2)CC1 (centres unmarked) [TCMDC-139645]	-15.82	
COc1ccc(CNC(=O)Nc2cc3cc(-c4ccc(CN5CCCC5)cc4)ccc3n3c(C)nnc23)cc1 [TCMDC-136720]	98.19	
Cc1cnc(C(=O)Nc2cccc(-c3cccc(-c4nc5c(C)cccc5[nH]4)c3)c2)cn1 [TCMDC-137030]	-21.98	
CN1CCC(NCCS(=O)(=O)c2cccc(Nc3ccc(-c4cccc(F)c4)cn3)c2)CC1 [TCMDC-134370]	8.325	
COc1ccc2nccc([C@@H](O)CN3CCC(NCCNc4ccccn4)CC3)c2c1 [TCMDC-140562]	28.84	
CCCC1N=C(N)N=C(N)N1c1ccc(C)c(C)c1 (stereo not drawn) [TCMDC-131301]	2.054	
CCCc1cc2c3c(N)nc(N)nc3ccc2n1C(CC)CC [TCMDC-137312]	13.64	

SMILES	% Inhibition [%]	% Inhibition (% Inhibition) [%]
O=c1cc(N2CCNCC2)c(Cl)nn1Cc1ccc(NS(=O)(=O)c2ccc(Oc3ccccc3)cc2)cc1 [TCMDC-141701]	10.25	
CCOC(=O)C(=CNc1ccc(Cc2cnc(N)nc2N)cc1CC)C(=O)OCC [TCMDC-137346]	53.58	
COc1cc(NCCCCCNc2cc(Cl)nc3ccccc23)nc2ccccc12 [TCMDC-139303]	-22.5	
COc1cc(OC)cc(C(=O)Nc2nc(-c3ccccn3)cs2)c1 [TCMDC-125345]	25.53	
CCc1cc2c(Sc3nnc(N)s3)ncnc2s1 [TCMDC-123993]	80.67	
c1ccc2sc(-c3csc(Nc4ccncc4)n3)nc2c1 [TCMDC-135159]	-15.83	
CN(C)CCCn1cc(C(=O)OC2CC3CCC(C2)N3C)c2cc(-c3ccccc3)ccc21 (centres unmarked) [TCMDC-139094]	100.6	
CS(=O)(=O)CCN(CCS(C)(=O)=O)Cc1ccc(-c2ccc3ncnc(Nc4ccc(OCc5cccc(F)c5)c(Cl)c4)c3c2)o1 [TCMDC-138624]	0.5882	
COc1ccc(NC(=O)NC2CCN(CCCCCNC(=O)/C=C/c3ccc(Cl)c(Cl)c3)C2)c(OC)c1 (centres unmarked) [TCMDC-139525]	95.6	
CCNc1cc(C)nc(Nc2ccccc2)n1 [TCMDC-134006]	18.88	
Clc1ccc(CNc2nc(NCCc3cnc[nH]3)nc(N3CCCC4CCCCC43)n2)cc1 (centres unmarked) [TCMDC-139743]	10.44	
c1ccc(CCNCc2ccc(-c3ccc(CNc4ccc5ncccc5c4)cc3)cc2)cc1 [TCMDC-140725]	-47.08	
Clc1cnc2ccc3c(c2c1CCN1CCC(NCc2cc4c(cn2)OCCO4)CC1)OCCO3 [TCMDC-134566]	24.75	
N#Cc1ccc2c(c1)CN(C1CCC(NC(=O)/C=C/c3cc(C(F)(F)F)cc(C(F)(F)F)c3)CC1)CCC2 (centres unmarked) [TCMDC-133502]	-43.57	
CCCCSc1c(CNCCCCCCNCc2ccc3ccccc3c2SCCCC)ccc2ccccc12 [TCMDC-137825]	112.9	
C#CCOc1ccc(N2C(N)=NC(N)=NC2(C)C)cc1 [TCMDC-137471]	11.38	
COc1c(O)cc2oc(-c3ccc(O)cc3)cc(=O)c2c1O [TCMDC-123942]	46.88	
CC/N=C(/NCCCCCCN/C(=N/CC)NCc1ccccc1)NCc1ccccc1 [TCMDC-137726]	-33.37	
CC(=O)Nc1cccc(C(=O)Nc2cccc(-c3ccc(-c4nc5c(C)cccc5[nH]4)cc3)c2)c1 [TCMDC-132136]	-12.3	
Clc1ccc(-c2cnc3ccc(NCCc4cccnc4)nn23)cc1 [TCMDC-136680]	-25.41	
O=C(/C=C/c1ccc(Cl)c(Cl)c1)N1CCC(CN2CCC(c3nc4ccccc4n3CCCO)CC2)CC1 [TCMDC-140312]	-4.21	
CC1CN(c2cc(=O)n(Cc3ccc(NC(=O)Nc4ccc(-c5ccccc5)cc4)cc3)cn2)CC(C)N1 (stereo not drawn) [TCMDC-133372]	24.66	
CNC(=O)c1cnc(Nc2ccc(N3CCN(C)CC3)cc2)nc1Nc1cccc(OC(C)C)c1 [TCMDC-141384]	-23.05	

SMILES	% Inhibition [%]	% Inhibition (% Inhibition) [%]
Cc1cccc2nc(-c3ccc(-c4cccc(C(=O)N5CCCCC5C(C)O)c4)s3)[nH]c12 (centres unmarked) [TCMDC-132331]	10.35	
COc1cc(Cc2cnc(N)nc2N)cc(OCCCCc2nn[nH]n2)c1OC [TCMDC-138032]	13.98	
N#Cc1cccc(Nc2nccc(NCC(O)c3ccc(C(F)(F)F)cc3)n2)c1 (centres unmarked) [TCMDC-136590]	5.433	
Cc1cc(C)c(C)c(OCCCON2C(N)=NC(N)=NC2(C)C)c1C [TCMDC-131791]	-4.975	
O=C(Nc1ccc(Br)c(Cl)c1)c1cc([N+](=O)[O-])cc2cn[nH]c12 [TCMDC-123693]	77.61	
O=c1cc(N2CCCNCC2)c(Cl)nn1Cc1ccc(NS(=O)(=O)c2ccc(Oc3ccccc3)cc2)cc1 [TCMDC-141692]	2.781	
CN(C)CC(=O)N(Cc1ccc(Cl)c(Cl)c1)Cc1csc(-c2ccc(CNCc3ccccc3)cc2)n1 [TCMDC-141814]	21.62	
COc1ccc(NC(=O)CCNc2cc(C)nc(NCCOc3ccccc3)n2)cc1 [TCMDC-134876]	16.63	
O=C(Nc1ccc2c(c1)CCN2C1CCN(Cc2ccc(C(F)(F)F)cc2F)C1)c1ccco1 (stereo not drawn) [TCMDC-135070]	-51.15	
Cc1c(C)c2c(c(C)c1O)CC[C@@](C)(C(=O)N1CCC(CN3CCC(c4c[nH]c5ccccc45)CC3)CC1)O2 [TCMDC-139899]	79.54	
COc1ccc2ncc(F)c([C@H](O)CN3CCC(NCc4cc5c(cn4)OCCO5)CC3)c2c1 [TCMDC-135296]	-10.65	
O=[N+]([O-])c1cccc(CNCC2CCN(Cc3ccc4ccccc4c3)CC2)c1 [TCMDC-141207]	30.18	
O=C(Nc1ccc(Cn2ncc(N3CCCNCC3)c(Cl)c2=O)cc1)Nc1ccc(SC(F)(F)F)cc1 [TCMDC-133320]	-14.71	
Cc1noc(C)c1-c1cccc(CNCc2cccc(-c3ccc(-c4nc5cccc(C)c5[nH]4)cc3)c2)c1.O=C(O)C(F)(F)F [TCMDC-133056]	-10.48	
Cc1nc(-c2ccc(-c3ccc(C(=O)Nc4ccc(Cl)c(N5CCN(C)CC5)c4)cc3)c(C)c2)no1 [TCMDC-131979]	-60.2	
CCSc1ccccc1COc1c(C)nc(N)nc1N [TCMDC-131359]	18.44	
OC(Cn1ccnc1)(c1ccc(Cl)cc1Cl)C1CCCCC1 (centres unmarked) [TCMDC-132084]	-1.887	
Oc1ccc(CN2Cc3ccccc3OC3(CCN(Cc4c[nH]c5cnccc45)CC3)C2)cc1 [TCMDC-133377]	0.4377	
O=C(COc1ccccc1)N(Cc1ccc(-c2ccc(CNC3Cc4ccccc4C3)cc2)cc1)C1CCNCC1 [TCMDC-141450]	110	
CC(C)CC(=O)N1CCNC[C@@H]1C(=O)NCCSCc1c(F)cccc1Cl [TCMDC-141243]	-23.04	
COc1cc(/C=C/C(=O)NCC(CCNc2cc(=O)c3ccccc3[nH]2)NCc2cc(Br)cc(Br)c2)cc(OC)c1 (centres unmarked) [TCMDC-140217]	-26.95	
Cc1cc(N[C@@H](Cc2ccccc2)C(=O)NCCOc2ccccc2)nc(NCCOc2ccccc2)n1 [TCMDC-134759]	76.97	
